Measured values published in PubChem BioAssay (Tox21).
Records with an inconclusive call do not appear. Values without a mark were called inactive. Calls come from the whole dose curve; as a rule, active = well fitted cell-killing curve with a large enough effect in the repeat runs; inconclusive = weak or mixed curves, or effect the other way; inactive = flat fitted curve, though single readings scatter.

Assay: qHTS RealTime-Glo MT Cell Viability Assay in HEK293 cells - 0 hour (AID 1224880); note: top concentration of the series differs between compounds; nearly all actives have a fitted effect of over 45% in size
Conditions: RealTime-Glo luminescence; series mostly up to 76.8 µM; activity change, negative = cytotoxicity: at the top concentration
Text: U.S. Tox21 Program National Center for Advancing Translational Sciences [NCATS] NIH Chemical Genomics Center [NCGC] U.S. Environmental Protection Agency [EPA] National Institutes of Environmental Health Sciences [NIEHS] National Toxicology Program [NTP] U.S. Food and Drug Administration [FDA] Tox21 Assay Overview: Measure of cell viability is critical in the cell-base assay. Analysis of cell viability is necessary for the characterization of cell responses to cytotoxic drugs and environmental stress. A RealTime-Glo MT Cell Viability Assay to monitor cell viability in real time of continues cell culture during 40 hours of compound treatment was used to screen Tox21 10K library compounds in Hek293 cells. The RealTime-Glo MT Cell Viability Assay is a nonlytic, homogeneous, bioluminescent method to measure cell viability in real time using a simple, plate-based method. The assay involves adding NanoLuc luciferase and a cell-permeant prosubstrate to cells in culture. Viable cells reduce the proprietary prosubstrate to generate a substrate for NanoLuc luciferase. This substrate diffuses from cells into the surrounding culture medium, where it is rapidly used by the NanoLuc Enzyme to produce a luminescent signal. The signal correlates with the number of viable cells, making the assay well suited for cytotoxicity studies.
Tox21 Assay Protocol Summary: The mixture of Hek293 cell suspension and reagents were dispensed at 600cells/6 ul/well in 1536-well tissue culture treated black solid bottom plates using a Multidrop dispenser. After the assay plates were incubated at a 37 C/5% CO2 incubator for 5 hours, 23 nL of compounds dissolved in DMSO, positive and negative controls was transferred to the assay plate by a pintool work station. The plates were incubated at 37 C for 40 hours. The luminescence intensity were measured at 0h, 8h, 16h, 24h, 32h and 40h time points using ViewLux plate reader during compound treatment.
% is set by controls: 0 for no effect and ±100 for the full control effect.

Row | SMILES | activity change, negative = cytotoxicity
1 | CCCOC(=O)CC | 10.5%
2 | CC(COc1ccccc1)NN (stereo not given) | -0.956% [at 35.3 µM]
3 | CCCc1nn(C)c2c(=O)[nH]c(-c3cc(S(=O)(=O)N4CCN(C)CC4)ccc3OCC)nc12 | 0.395% [at 35.3 µM]
4 | CCOc1ccc2nc(S(N)(=O)=O)sc2c1 | 0.849% [at 35.3 µM]
5 | CC(C)(N)C#N | 1.77%
6 | CCNS(=O)(=O)c1ccc(C)cc1 | 1.99%
7 | C=CN1CCCCCC1=O | -2.68%
8 | CO[Si](C)(OC)c1ccccc1 | 2.82%
9 | CC(C)(C)C(=O)Oc1ccc(S(=O)(=O)Nc2ccccc2C(=O)NCC(=O)O)cc1 | 1.94% [at 35.3 µM]
10 | NC(=O)N1c2ccccc2CC(=O)c2ccccc21 | -1.98% [at 35.3 µM]
11 | NS(=O)(=O)Cc1noc2ccccc12 | 1.99% [at 35.3 µM]
12 | CN1CC(=O)N/C1=N/C(=O)Nc1cccc(Cl)c1 | 8.82% [at 35.3 µM]
13 | CC(CO)(CO)[N+](=O)[O-] | 6.54%
14 | CCOCC(C)O (stereo not given) | -15.8%
15 | CCCO[Si](OCCC)(OCCC)OCCC | 1.13%
16 | CC(C)(C)c1ccc(-c2ccc(C(C)(C)C)cc2)cc1 | -2.15%
17 | CC(C)(CCC(=O)O)C(=O)O | -1.83%
18 | Cc1ccc(C(=O)c2ccccc2)cc1 | -0.79%
19 | Cc1ccnc(NS(=O)(=O)c2ccc(N)cc2)n1 | 13.1% [at 35.3 µM]
20 | O=S(=O)(O)c1cc(O)c(O)c(S(=O)(=O)O)c1 | -16.2%

Row | SMILES | activity change, negative = cytotoxicity
21 | O=S(=O)(O)c1cccc(S(=O)(=O)O)c1 | 6.29%
22 | CCN(Cc1ccccc1)c1ccccc1 | -18.3%
23 | C1CCC2=NCCCN2CC1 | 10.6%
24 | NO | 0.22%
25 | N[C@H](C(=O)O)[C@@H](O)c1ccc(O)c(O)c1 | 0.0698% [at 35.3 µM]
26 | CCCCOC(=O)CCC(C)=O | -8.15%
27 | COc1ccccc1OCC1CNC(=O)O1 (stereo not given) | 15.7% [at 35.3 µM]
28 | CCCCCC(=O)OCCc1ccccc1 | 4.95%
29 | CN(C)C(=O)Oc1cccc([N+](C)(C)C)c1 | -2.01% [at 35.3 µM]
30 | CCCCCCCCCCCCCCC(=O)O | 5.16%
31 | O=C1c2ccccc2C(=O)c2cc(O)ccc21 | -19.3%
32 | [O-][n+]1cccc(CO)c1 | -1.02% [at 35.3 µM]
33 | CCC1C(=O)OCC1Cc1cncn1C (stereo not given) | -3.86% [at 35.3 µM]
34 | CCOC(=O)COC(=O)c1ccccc1C(=O)OCC | 9.56%
35 | CCCCc1ccc2c(n1)[C@@H](c1ccc(OC)cc1C[C@H](C)C(=O)O)[C@H](C(=O)O)[C@H]2c1ccc2c(c1)OCO2 | -17.1%
36 | CC1=C(C/C=C(\C)CCC[C@H](C)CCC[C@H](C)CCCC(C)C)C(=O)c2ccccc2C1=O | -6.23% [at 35.3 µM]
37 | C1CCC2(CCCCO2)OC1 | -1.87%
38 | CCCc1ncc(C[n+]2ccccc2C)c(N)n1 | -0.804% [at 35.3 µM]
39 | C[N+](C)(C)CCCCCCCCCC[N+](C)(C)C | 6.48% [at 35.3 µM]
40 | CC(C)(C)OC(=O)c1cccc(N)c1 | 13.7%
